In PubChem BioAssay (Tox21):
Inconclusive results are not listed. Calls of active or inactive are those of the source. Unless noted, the call rests on the fitted dose curve; in most records, active means well fitted curve in the direction sought with a large enough effect in the repeat runs; inconclusive means weak or mixed curves; inactive means no such curve, though single readings can be large; an effect the other way counts as inactive or inconclusive.

Tests used:
[1] = qHTS assay for small molecules that induce genotoxicity in human embryonic kidney cells expressing luciferase-tagged ATAD5 (AID 651632); further: nearly all actives have a fitted effect of over 15% in size
Method in brief: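 Luminescence read-out: after 16 hr compound exposure at 37C, ATAD5-luciferase HEK293T cells received Amplite, 30 min RT, then CCD imaging. A rise in signal marks genotoxic stress.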

[2] = qHTS assay for small molecule agonists of the p53 signaling pathway - cell viability (AID 651633; calls by dose curve;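 further: p53RE-bla HCT reporter cells with a stable beta-lactamase p53 reporter; nearly all actives have a fitted effect of over 30% in size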)
Method in brief: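 p53RE-bla cells, seeded at 4,000 per well and rested 5 h at 37 C/5% CO2, received compounds in DMSO for 16 h at 37 C. CellTiter-Glo was then added, and luminescence was read after 30 min at room temperature to gauge cytotoxicity.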

[3] = qHTS assay for small molecules that induce genotoxicity in human embryonic kidney cells expressing luciferase-tagged ATAD5 - cell viability (AID 651634; calls by dose curve; further: nearly all actives have a fitted effect of over 25% in size)
Method in brief: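 HEK293T ATAD5-luc cells, 2,000/well; compound 15.5 hr, 37C/5% CO2; CellTiter-Fluor 30 min, 37C; fluorescence read.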

[4] = qHTS assay for small molecule disruptors of the mitochondrial membrane potential (AID 720635)
Method in brief: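 HepG2 cells (2,000/well) attached overnight at 37C, then took compound for 1 hr at 37C, 5% CO2. Mito-MPS dye was added for 30 min; fluorescence was read at 490/535 nm (monomers) and 540/590 nm (aggregates).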

[5] = qHTS assay to test for compound auto fluorescence at 590 nm (red) in HepG2 cells (AID 720674)
Method in brief: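 Intrinsic compound fluorescence in the red window (Ex/Em 540/590 nm) is measured in attached HepG2 cells exposed for 1 hr, DMSO vehicle as baseline, benchmarked to Rose Bengal sodium.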

[6] = qHTS assay to test for compound auto fluorescence at 535 nm (green) in HepG2 cells (AID 720675)
[7] = qHTS assay to test for compound auto fluorescence at 460 nm (blue) in HEK293 cells (AID 720678)
Method in brief: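 HEK293 cells (2,000/well, medium with 10% dialyzed FBS) attached 4-5 hr, then exposed to compound overnight at 37C, 5% CO2. Blue fluorescence read at 405/460 nm, with triamterene as reference fluorophore.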

[8] = qHTS assay to test for compound auto fluorescence at 590 nm (red) in HEK293 cells (AID 720679)
Method in brief: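 HEK293 cells (2,000/well, 10% dialyzed FBS) attached 4-5 hr, then dosed with compound or DMSO and incubated overnight at 37C, 5% CO2. Red fluorescence read at 540/590 nm, Rose Bengal sodium as reference fluorophore.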

[9] = qHTS assay to test for compound auto fluorescence at 535 nm (green) in HEK293 cells (AID 720680)
[10] = qHTS assay to test for compound auto fluorescence at 460 nm (blue) in HEK293 cell free culture (AID 720681)
Method in brief: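 Test compounds were pinned into cell-free culture medium (DMEM with 10% FBS) and fluorescence was read directly at Ex/Em 405/460 nm. Signals were expressed as fluorescence equivalents of triamterene, with DMSO vehicle as control.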

[11] = qHTS assay to test for compound auto fluorescence at 535 nm (green) in HEK293 cell free culture (AID 720682)
Method in brief: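 Read-out: 485/535 nm fluorescence intensity, calibrated against fluorescein. Medium only (DMEM + 10% FBS, no cells); test compound or DMSO vehicle added by pintool before plate reading.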

[12] = qHTS assay to test for compound auto fluorescence at 460 nm (blue) in HepG2 cell free culture (AID 720685)
Method in brief: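 Cell-free plates of MEM plus 10% FBS received 23 nL compound or DMSO vehicle; blue-channel (405/460 nm) intensity scored against triamterene as reference fluorophore.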

[13] = qHTS assay to test for compound auto fluorescence at 535 nm (green) in HepG2 cell free culture (AID 720686)
[14] = qHTS assay to test for compound auto fluorescence at 460 nm (blue) in HepG2 cells (AID 720687)
Method in brief: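 Cells (2,000/well in MEM with 10% FBS) attached overnight at 37 C, then were exposed to compound or DMSO for 1 hr at 37 C, 5% CO2. Fluorescence read at Ex/Em 405/460 nm, expressed as triamterene-equivalent signal.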

[15] = qHTS assay for small molecule disruptors of the mitochondrial membrane potential - cell viability (AID 720634; calls by dose curve;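 further: human HepG2 liver cancer cells; nearly all actives have a fitted effect of over 20% in size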)
Method in brief: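 Luminescence from CellTiter-Glo (ATP content) gave viability in HepG2 cells, read in the same wells as the MMP dye assay after 1 hr compound exposure at 37 C.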

[16] = qHTS assay to test for compound auto fluorescence at 590 nm (red) in HEK293 cell free culture (AID 720683)
Method in brief: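 Tox21 10K library compounds were pinned into cell-free DMEM with 10% FBS and fluorescence was read at excitation 540 nm. Activity is expressed as Rose Bengal sodium equivalency.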

[17] = qHTS assay to test for compound auto fluorescence at 590 nm (red) in HepG2 cell free culture (AID 720684)
Method in brief: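 Ex 540 / Em 590 nm read of compound in cell-free MEM (10% FBS). Rose Bengal sodium reference.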

[18] = molecular target: Glucocorticoid receptor (Homo sapiens) (UniProt P04150); experiment: qHTS assay to identify small molecule antagonists of the glucocorticoid receptor (GR) signaling pathway (AID 720692; active means well fitted inhibition curve with a large enough effect in the signal ratio in the repeat runs, not every such curve was filed as active; the % refers to the signal ratio)
Sequence of Glucocorticoid receptor (Homo sapiens) (P04150 whole entry, looked up): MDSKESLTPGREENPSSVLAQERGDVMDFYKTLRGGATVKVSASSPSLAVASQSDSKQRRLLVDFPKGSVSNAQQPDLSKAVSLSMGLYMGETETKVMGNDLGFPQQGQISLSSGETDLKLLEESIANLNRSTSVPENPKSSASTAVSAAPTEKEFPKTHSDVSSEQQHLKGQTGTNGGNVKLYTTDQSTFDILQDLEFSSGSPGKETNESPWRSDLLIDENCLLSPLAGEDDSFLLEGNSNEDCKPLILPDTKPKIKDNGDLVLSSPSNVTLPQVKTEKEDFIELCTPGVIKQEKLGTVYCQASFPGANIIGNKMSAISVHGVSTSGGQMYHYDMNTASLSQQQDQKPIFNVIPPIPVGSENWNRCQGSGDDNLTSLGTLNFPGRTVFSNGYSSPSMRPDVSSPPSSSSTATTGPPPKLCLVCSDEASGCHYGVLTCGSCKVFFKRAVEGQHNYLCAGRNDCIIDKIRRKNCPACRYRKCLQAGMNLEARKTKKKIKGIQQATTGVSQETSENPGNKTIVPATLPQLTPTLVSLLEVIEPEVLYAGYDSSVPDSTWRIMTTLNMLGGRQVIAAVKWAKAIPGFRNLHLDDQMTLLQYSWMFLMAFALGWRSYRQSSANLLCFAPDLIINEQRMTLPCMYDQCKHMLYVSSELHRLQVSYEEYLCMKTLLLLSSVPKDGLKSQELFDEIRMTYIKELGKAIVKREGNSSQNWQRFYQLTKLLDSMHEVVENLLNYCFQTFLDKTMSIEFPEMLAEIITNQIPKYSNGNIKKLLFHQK
Method in brief: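 Read-out: beta-lactamase FRET substrate fluorescence, 2 h at room temperature, in HeLa cells stably carrying a GRE-driven bla reporter. Compounds were co-incubated with 5 nM dexamethasone agonist (final) for 18 h at 37 C.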

[19] = molecular target: Glucocorticoid receptor (Homo sapiens) (UniProt P04150); experiment: qHTS assay to identify small molecule agonists of the glucocorticoid receptor (GR) signaling pathway (AID 720691; active means well fitted activation curve with a large enough effect in the signal ratio in the repeat runs, not every such curve was filed as active; the % refers to the signal ratio); conditions: GR-bla HeLa, beta-lactamase reporter ratio, 18 h; activation: at 62.4 µM (top of the series)
Method in brief: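 HeLa GR-bla reporter line; cells pre-incubated 4 h, compound in DMSO 18 h at 37 C; LiveBLAzer B/G FRET substrate 2 h RT; fluorescence intensity read-out.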

Measured: Potency

ClCBr
not listed: [15] | [16] | [17] | [18] | [19]
inactive: all other assays above

O=C(N[C@H]1N=C(c2ccccc2F)c2cccc3c2N(CC3)C1=O)c1cc2ccccc2[nH]1
not listed: [4] | [8] | [18] | [19]
inactive: all other assays above

c1ccc2nc(N3CCNCC3)ccc2c1
not listed: [4] | [5] | [16] | [19]
inactive: all other assays above

Cc1cc2c3c(c1)C(c1ccccc1)=N[C@@H](NC(=O)c1ccncc1)C(=O)N3CC2
not listed: [4] | [8] | [11] | [18] | [19]
inactive: all other assays above

CCOP(=S)(OCC)SC(CCl)N1C(=O)c2ccccc2C1=O (stereo unspecified)
not listed: [4] | [15] | [18] | [19]
inactive: all other assays above

CNC(=O)/C=C(\C)OP(=O)(OC)OC
not listed: [4] | [11] | [15] | [17]
inactive: all other assays above

CCCCN(CCCC)C(=S)[S-].CCCCN(CCCC)C(=S)[S-].[Ni+2]
not listed: [4] | [8] | [11] | [15] | [16] | [19]
inactive: all other assays above
